Compound activity (PubChem)
aSyn rescue: rescues yeast growth from alpha-synuclein toxicity. Yeast expressing alpha-synuclein, growth rescue, BacTiter-Glo, 24 h. Potency, µM (titrated, usually from 46.1 µM), for the others: top-dose growth rescue (activation), usual class: activators. actives 0.14% (n = 370,000); also: % of control where 0% means no effect; nearly all actives have a fitted effect of over 65% in size
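Screening used galactose-induced yeast with toxic alpha-synuclein levels, exposed to compound for 24 hr at 30 deg C. Cell growth, read with BacTiter-Glo luminescence, gave the measured signal.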
Abeta yeast res: compounds reversing amyloid beta toxicity in yeast. Potency, µM (series often up to 46.1 µM), most hits filed as activators. yeast expressing A-beta42, growth rescue, OD600, 48 h; response scale: 0% DMSO, 100% iron-clioquinol control. actives 0.063% (n = 410,000); also: nearly all actives have a fitted effect of over 55% in size
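Growth rescue measured by 600 nm absorbance after 48 h yeast culture at 30 C with compound. Values normalized between DMSO and an equimolar ferric chloride plus clioquinol control.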
FUS suppressor: suppressors of FUS proteinopathy in yeast; S. cerevisiae FUS-expressing, growth rescue, OD600, 24 h; Potency, µM (highest dose often 76.6 µM), actives largely listed as activators; actives 0.24% (n = 390,000);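 also: plate controls were DMSO vehicle for no effect and reference control for full effect; nearly all actives have a fitted effect of over 55% in size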
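S. cerevisiae expressing FUS from galactose induction served as the toxicity model. Growth after 24hr at 30C, read as absorbance at 600 nm, indicates suppression of toxicity; compounds dosed at several concentrations.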
TDP-43 yeast inh: inhibitors of TDP-43 toxicity in yeast; Potency, µM (doses to about 46.1 µM), without a hit: at the top dose growth rescue (activation), actives largely listed as activators; actives 1.8% (n = 410,000); TDP-43 expressing yeast growth rescue, BacTiter-Glo, 24 h; AID 652104; also: % of control where 0% means no effect; nearly all actives have a fitted effect of over 50% in size
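Galactose-induced TDP-43 yeast, OD600=0.02, compound pinned; 24 hr, 30 deg C; BacTiter-Glo luminescence for growth. Inhibitors of TDP-43 toxicity read as activators.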
The depositor's hits bear a star; i = inactive; ? = inconclusive; . = not tested or not shown; [ ] = remark or other dose. Only some compounds are listed: those with a hit (about 2.1% of all), similar ones and a draw of the others. Calls follow the shape of the dose curve; as a rule, active = well fitted curve in the direction sought with a large enough effect; inconclusive = small, poorly fitted or top-dose-only effect, or another doubt; inactive = no such curve, though single readings can be large; an effect the other way counts as inactive or inconclusive. Potency is read from the fitted curve at half-maximal effect.

SMILES | aSyn rescue | Abeta yeast res | FUS suppressor | TDP-43 yeast inh
CCSc1nnc(NC(=O)CCn2c(=O)oc3ccccc32)s1 | -7% | i | i | -4%
O=C(NCc1ccccc1)c1cc(C2CCCN(C(=O)CCc3ccccc3)C2)on1 (stereo unspecified) | 0% | i | i | 0%
O=C1CN(C(=O)COc2ccc([N+](=O)[O-])cc2Cl)c2ccccc2N1 | -4% | i | i | -5%
Cc1cccc(NC(=O)/C(=C\c2ccco2)NC(=O)c2cccs2)c1 | 1% | i | i | 13%
CCc1cccc(NC(=S)N(CCN(C)C)C(C)c2ccncc2)c1 (stereo unspecified) | -5% | i | i | 9%
Cc1ccc2c(CC(=O)Nc3nc(C)cs3)coc2c1 | -12% | ? | i | 11µM*
CC(C)(C)c1ccc(-c2noc(-c3ccno3)n2)cc1 | 5% | i | i | -10%
OC1Cc2ccccc2C1Nc1cccc(C(F)(F)F)c1 (stereo unspecified) | ? | i | . | 13µM*
Cc1ccc(N2C(=O)c3ccc(N)cc3C2=O)cc1 | 2% | i | i | 0%
CCCCN(C(=O)c1oc2ccc(OCC)cc2c1C)c1c(N)n(CCCC)c(=O)[nH]c1=O | -2% | i | . | 16%
CCC(=O)N1CCc2cc(Br)cc(S(=O)(=O)N3CCCC(C(=O)Nc4ccc(C(C)C)cc4)C3)c21 (stereo unspecified) | . | i | 8.9µM* | -8%
O=C(COc1ccc2ccccc2c1)NCCn1ccc2ccccc21 | ? | ? | ? | 22µM*
Cc1cccc(C)c1NC(=O)NC1(C(=O)NCc2ccncc2)CCCCC1 | -1% | i | i | -10%
CCOc1ccc(NC(=O)CC2SC(N)=NC2=O)c([N+](=O)[O-])c1 (stereo unspecified) | 3% | i | i | 2%
Cc1cccc(N2CCN(C(=O)COc3ccc4ccc(=O)oc4c3)CC2)c1C | 14% | i | i | ?
COc1ccc(OC)c(NC2c3ncccc3C(=O)N2Cc2ccco2)c1 (stereo unspecified) | 2% | i | 35µM* | -8%
COc1cc(OC)cc(C(=O)O/N=C(\N)c2cccc(C)c2)c1 | -49% | i | i | ?
Cc1ccc(NS(=O)(=O)c2ccc(-c3cnc(C4CC4)o3)cc2)cc1 | ? | i | i | ?
CN1C[C@@H]2[C@@H]3C(=O)N(Cc4ccccc4)C(=O)[C@@H]3[C@](Cc3ccccc3)(C1=O)N2C(=O)c1ccc(Cl)c(Cl)c1 | 2% | i | 14µM* | -3%
Cc1ccc(NC(=S)NNC(=O)C2CC2c2ccc(C)cc2)cc1 (stereo unspecified) | 1% | ? | 28µM* | 0%
O=[N+]([O-])c1ccc(O)c(/C=N/Nc2ccccn2)c1 | 0.89µM* | i | i | -92%
C#Cc1ccc(NC(=O)C2(C)CCN2C(=O)Cc2ccc(C(C)(C)C)cc2)cc1 (stereo unspecified) | 1% | i | i | 22%
COc1cc(Nc2nc(SCc3ccccc3Cl)nc3ccccc23)cc(OC)c1 | . | i | ? | 20µM*
CCOC(=O)CC[C@H]1CC[C@]2(CCCN(C(=O)c3ccc4ccccc4n3)C2)O1 | . | . | i | .
O=C(c1cccc(Cl)c1)N1c2ncnn2C2(CCCCC2)[C@@H]2CCCC[C@@H]21 | . | i | i | 13µM*
SMILES | aSyn rescue | Abeta yeast res | FUS suppressor | TDP-43 yeast inh
O=C(Cn1cnc2onc(-c3ccc(F)cc3)c2c1=O)N1CCN(c2ccc(F)cc2)CC1 | ? | i | i | 35µM*
O=C(Nc1nc2ccc(S(=O)(=O)N3CCCCC3)cc2s1)c1ccncc1 | -12% | i | 35µM* | 9%
CCCCNC(=O)C1C(c2ccccc2)=Nc2ccccc2N1C(=O)c1ccc(C(F)(F)F)cc1 (stereo unspecified) | -19% | i | ? | 9%
COc1ccc(C)cc1NC(=O)c1ccc2c(c1)OCO2 | 10% | i | i | 13µM*
CCOC(=O)C1CCCN(C(=O)c2cc3c(=O)n(C)c4ccccc4c3s2)C1 (stereo unspecified) | . | i | i | 20µM*
CC(CCc1ccccc1)NC(=O)c1nnc(Cc2ccc(Cl)cc2)o1 (stereo unspecified) | 27% | i | i | 22µM*
COc1cccc(-c2nc(SCC(=O)NCc3ccccc3)c3c(=O)n(C)c(=O)n(C)c3n2)c1 | . | i | i | 1%
CC(C)c1cc(C(C)C)c(S(=O)(=O)NCC(=O)N2CCN(c3ncccn3)CC2)c(C(C)C)c1 | . | . | i | .
Cn1cccc1Cc1nnc(SCC(=O)NC2CCCC2)n1CCc1ccccc1 | -2% | i | i | 15%
CCCCC1=CC2=C(c3ccco3)C(=O)C(C)(OC(=O)c3ccc(OC)cc3)C(=O)C2=CN1CCc1ccccn1 (stereo unspecified) | 4% | i | ? | -10%
CCCC(=O)Nc1ccc(NC(=O)c2cccs2)cn1 | 0% | i | i | 1%
O=C(O)CCC(=O)N1CCc2cc(S(=O)(=O)NC3CCCc4ccccc43)ccc21 (stereo unspecified) | 11% | i | i | -10%
O=C(Nc1cc(Cl)cc(Cl)c1)c1ccc(F)c(S(=O)(=O)N2CCN(c3ccccc3F)CC2)c1 | . | i | i | 6%
Cc1nc2ncnn2c(C)c1CCC(=O)N1CCN(c2ccc(F)cc2)CC1 | . | i | i | -3%
O=C1C=C(c2cccc(Cl)c2O)C[C@@H](c2ccc(Cl)cc2)C1 | -15% | i | ? | 3.2µM*
Cc1[nH]c2ccc(C(=O)N3CCN(c4ccc(F)cc4)CC3)cc2c1C | 13% | i | i | 14µM*
COc1cccc(C2=C(C(C)=O)Sc3nnc(C4CCCCC4)n3N2C(C)=O)c1 | . | i | i | ?
Cc1nc(Nc2ccccc2)sc1C(=O)Nc1ccccc1 | -1% | i | i | 10µM*
O=C(Nc1cc(Cl)ccc1-n1cncn1)c1cc(F)c(F)c(F)c1F | 1% | i | i | 22µM*
COC(=O)c1ccc(OCC2c3cc(OC)c(OC)cc3CCN2C(=O)c2cccc(C)c2)cc1 (stereo unspecified) | 22% | i | ? | 25µM*
CC1C(=O)N(Cc2cn(Cc3ccco3)nn2)CCS(=O)(=O)N1Cc1ccc(-c2ccc(Cl)cc2)cc1 (stereo unspecified) | 3% | i | ? | 35µM*
CC(=O)c1cccc(NC(=O)c2ccccc2N(C)S(=O)(=O)c2ccc(C)cc2)c1 | 9% | i | i | 4%
Cc1ccc(S(=O)(=O)NOCc2ccccc2)cc1 | 18µM* | i | i | -16%
COC(=O)C1=C(N)Oc2cc(C)n(Cc3cccnc3)c(=O)c2C1c1cc(OC)ccc1OC (stereo unspecified) | 4% | i | i | -3%
CCNC(=O)C1CCCN(C(=O)c2ccc(N(C)C)cc2)CC1 (stereo unspecified) | 0% | i | i | 0%
O=C(C1CCCC1)N1CCC(CO)(Cc2ccccc2Cl)CC1 | 14% | ? | i | 20µM*
O=C(N[C@H]1C/C=C\C[C@H](CC(=O)N(CCO)Cc2ccccc2)C(=O)N[C@H](Cc2c[nH]c3ccccc23)COC1=O)OCC1c2ccccc2-c2ccccc21 | 2% | i | 22µM* | 6%
Cc1ccc(C)n1C(CC(=O)O)c1ccc(C#N)cc1 (stereo unspecified) | -5% | i | 32µM* | -21%
Cc1cc(C)nc(N(C#N)Cc2ccc(Br)cc2)n1 | 0% | i | i | 14µM*
COC(=O)C1=CN(c2cc(C)cc(C)c2)C=C(C(=O)OC)C1c1cccc(F)c1 | 0% | i | i | -10%
